High-throughput results (PubChem BioAssay)
PNC inhibitor = perinucleolar compartment assembly inhibition | PC3M PTB-GFP, PNC prevalence imaging, 16 h; stronger effect = lower value | activity change (PNC), negative = inhibition, % at 10 µM | AID 2417 | hit rate 3.1% among 140,000;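 active = readout at or below -70, meaning at least 70% loss of cells showing the perinucleolar compartment, a nuclear body marking cancer cells; inconclusive = readout between -30 and a set limit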;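 note: plate controls were DMSO wells for no effect and camptothecin positive control wells for full effect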
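Read-out is percentage of cells bearing a perinucleolar compartment, from automated 20x imaging of fixed, Hoechst-stained PC3M PTB-GFP cells. Cells were seeded 4 h, then exposed 16 h to compound (23 nl of library stock) in duplicate plates.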
HPGD inh = blocks human HPGD enzyme activity; P15428; Potency, µM, inactives show at the top dose activity change, negative = inhibition, most hits filed as inhibitors; hit rate 4.3% among 150,000; AID 894; purified HPGD, NADH fluorescence kinetic, PGE2 substrate; note: potency is the fitted concentration of half-maximal effect
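20 nM HPGD preincubated 15 min at room temperature with compound in 50 mM Tris-HCl pH 8, 0.01% Tween 20. Started with 1 mM NAD+ and 30 uM prostaglandin E2; NADH fluorescence (360/450 nm) read 5 times over 30-s intervals, last minus first.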
ALDH1A1 inh = blocks purified human ALDH1A1 activity; P00352; Purified ALDH1A1, NADH fluorescence, propionaldehyde substrate; Potency, µM (highest dose often 75.3 µM), inactives show top-dose activity, negative = inhibition, usual class: inhibitors; hit rate 7.3% among 220,000;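 note: potency is the fitted concentration of half-maximal effect; plate controls were no enzyme wells and a reference inhibitor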
Target sequence (P00352 whole entry, looked up): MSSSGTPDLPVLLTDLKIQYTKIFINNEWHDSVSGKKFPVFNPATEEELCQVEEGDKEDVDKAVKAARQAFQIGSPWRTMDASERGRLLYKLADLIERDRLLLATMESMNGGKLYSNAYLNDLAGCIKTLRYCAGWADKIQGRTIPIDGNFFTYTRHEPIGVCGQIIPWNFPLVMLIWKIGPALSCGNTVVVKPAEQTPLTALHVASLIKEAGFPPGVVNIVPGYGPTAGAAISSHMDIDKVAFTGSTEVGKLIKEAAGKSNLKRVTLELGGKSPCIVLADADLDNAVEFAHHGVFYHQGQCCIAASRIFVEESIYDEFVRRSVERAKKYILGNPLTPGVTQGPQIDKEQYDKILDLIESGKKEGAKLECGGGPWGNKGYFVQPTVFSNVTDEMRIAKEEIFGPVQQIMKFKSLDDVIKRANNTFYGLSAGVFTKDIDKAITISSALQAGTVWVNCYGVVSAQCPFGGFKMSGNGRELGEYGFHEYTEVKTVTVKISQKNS
* = called active by the depositor; ? = inconclusive; / = no result shown; [ ] = another dose, or the depositor's remark. This is a sample that favours compounds with a hit; in the whole collection about 11% have one here. Unless noted, calls come from the whole dose curve; as a rule, active = well fitted inhibition curve with a large enough effect (not every such curve was filed as active); inconclusive = small, poorly fitted or top-dose-only effect, or another doubt; inactive = no such curve, though single readings can be large or run the other way. Unless noted, % is set by controls: 0 for no effect and ±100 for the full control effect.

SMILES	PNC inhibitor	HPGD inh	ALDH1A1 inh
O=S1(=O)CCN(Cc2ccc(Cl)c(C(F)(F)F)c2)CC1	/	/	-9%
C=CCn1c(SCC(=O)c2c(N)n(CCC)c(=O)n(C)c2=O)nc2sc(CC)cc2c1=O	?	-19%	0%
COC(=O)c1c(C)oc(C)c1S(=O)(=O)N1CCOCC1	/	/	4%
CC(=O)Nc1ccc(N(C(=O)CNC(=O)c2ccco2)C(C(=O)NCc2ccco2)c2ccccc2F)cc1 (centres undefined)	/	/	7.9µM*
Cc1ccccc1-n1ncc2c(SCC(=O)N3c4ccccc4CC3C)ncnc21 (centres undefined)	17	3%	14µM*
COC(=O)C1=C(C)Nc2nnnn2C1c1ccco1 (centres undefined)	-3	?	10µM*
CCOC(=O)CCN1C(=O)[C@H]2[C@H]3[C@H](O)[C@H](O)C/C(=N/OC[C@@H](O)COCc4ccco4)[C@@H]3CC[C@@H]2C1=O	/	/	1%[13.5 µM]
CN1/C(=C\C(=S)NC(=O)c2ccccc2Cl)C(C)(C)c2ccccc21	5	-14%	?
O=C(NCCN1CCOCC1)c1cc2sccc2n1Cc1ccc(F)cc1	13	25µM*	-14%
CC12CC(c3ccccc3O1)N(C(=O)c1ccco1)C(=S)N2c1ccc(F)cc1 (centres undefined)	16	-6%	0%
CC(C)(C)NC(=O)NC(=O)CN1CCN(c2ccc(O)cc2)CC1	/	/	22µM*
Cc1cc(C)c(C(=O)COC(=O)c2ccc([N+](=O)[O-])o2)cc1C	/	/	2µM*
Cc1nc2ncnn2c(C)c1Cc1cccc(C(F)(F)F)c1	/	/	6%
CN(c1ccccc1)S(=O)(=O)c1cccc(C(=O)OCC(=O)NCc2ccc3c(c2)OCO3)c1	25	-9%	-7%
Cc1cccc(COCC(Cc2ccccc2)N2CCN(C(=O)c3ccc(C(F)(F)F)cc3)CCC2=O)c1 (centres undefined)	-80*	-17%	-3%
C/C(CC(=O)Nc1cccc(Cl)c1Cl)=N\NC(=O)c1ccccc1C	/	/	8.9µM*
CC1(C)CC(=O)C(N=Nc2cc(Cl)c(Cl)c(Cl)c2)=C(O)C1	18	-8%	5µM*
COC(=O)/C(=C1/Oc2cc(C)oc(=O)c2S1)C(F)(F)F	-100*	7.9µM*	0%
C/C(=N/N=C/c1ccc(N(C)C)cc1)c1ccccc1	24	-16%	25µM*
CCc1ccc(C(=O)CCC2CCCCC2=O)cc1 (centres undefined)	38	16µM*	?
C=C1CC[C@H](O)C/C1=C/C=C1\CCC[C@]2(C)[C@@H]([C@H](C)CC[C@@H](O)C(C)(C)O)CC[C@@H]12	/	-3%	-7%
O=c1c2c(nc3nc(Cc4ccccc4)[nH]n13)CCC2	-90*	-18%	-9%
N#C/C(=C\c1ccccc1)C(=O)Nc1nncs1	/	/	-3%
CCN(Cc1ccccc1)C(=O)COc1cc(=O)n(CC)c2ccccc12	6	-24%	?
O=C(Nc1ccc(S(=O)(=O)N2CCCC2)cc1)C1CCCN1C(=O)c1cccs1 (centres undefined)	/	/	-1%
SMILES	PNC inhibitor	HPGD inh	ALDH1A1 inh
CC(N)=O	/	-29%	-1%
CCN(CC)S(=O)(=O)c1cccc(NC(=O)c2cc(-c3cccs3)nn2-c2ccccc2)c1	10	-20%	-7%
Cc1cc(C)cc(/C=C/C2OCC(O)C2Oc2ccc(C3CCCC3)cc2)c1 (centres undefined)	/	/	-1%[13.5 µM]
Cc1ccc(NC(=O)CCC(=O)c2cccs2)cc1	-22	-11%	?
COc1ccc(C2CC(=O)Oc3cc(C)c(Cl)cc32)cc1 (centres undefined)	/	-10%	-13%
Cc1sc(NC(=O)c2ccc(=O)n(C)n2)nc1-c1ccccc1	/	/	28µM*
COc1ccc(CN(C(=O)CSc2nnc(-c3c[nH]c4ccccc34)o2)c2ccc(F)cc2)cc1OC	-10	-17%	-13%
COc1ccc(CNC(=O)c2cccs2)cc1	-100*	14µM*	?
COc1cccc(CN2CCN(C(=S)NCc3ccc(Cl)cc3)CC2)c1	/	/	-6%
Cc1ccc(NC(=O)COC(=O)C2(c3ccc(Cl)cc3)CCCC2)cc1	?	-8%	10µM*
C/C=C(\C)C(=O)C[Si](C)(C)c1ccccc1	/	-1%	12%
C=CCSc1nnc(-c2sc(-c3ccccc3)nc2C)n1C	-7	?	?
CCOC(=O)c1ccc(-c2c(C)cc3oc(=O)cc(-c4ccccc4)c3c2C)cc1	/	-12%	-4%
CN(C)c1nc(/C=C(\C#N)C(N)=O)c(Cl)n1-c1ccc(F)cc1	/	/	-2%
COC(=O)c1cc(Cl)c(NC(=O)/C=C/c2ccc(Cl)cc2Cl)cc1OC	-11	?	?
Cc1sc2ncnc(SCc3ccc(C(=O)O)cc3)c2c1C	/	/	40µM*
CCCSC1=N/C(=C\c2ccc([N+](=O)[O-])o2)C(=O)S1	/	/	14µM*
CN(C)C(=O)COC(=O)c1cccc(CN2C(=O)c3ccccc3C2=O)c1	/	/	10%
CC(C)(C)OC(=O)N[C@@H](Cc1ccccc1)c1nnc(S(=O)(=O)Cc2cccc(F)c2)o1	-107*	4µM*	?
CN(c1cccc(NC(=O)CN(c2cccc(F)c2)S(C)(=O)=O)c1)S(C)(=O)=O	/	/	1%
COc1ccc(CCNC(=O)C(=O)NCc2ccccn2)cc1	/	/	0%
O=C(Cc1c(F)cccc1Cl)Nc1ccccc1N1CCCCC1	/	/	1%
CCCCC(=O)OCC(=O)Nc1cccc(S(=O)(=O)NC2=NCCCCC2)c1	/	/	7%
Cc1cccc(-c2nnc3n2N=C(c2ccc(Br)cc2)CS3)c1	9	1%	13%
N#Cc1cc(C(=O)Cc2ccccc2)c[nH]1	/	/	-11%
SMILES	PNC inhibitor	HPGD inh	ALDH1A1 inh
COc1ccc(C/C(C)=N/NC(=O)c2cccnc2)cc1	3	-9%	8%
Cc1c(NS(=O)(=O)c2ccc(N(C)C3CCCCC3)c([N+](=O)[O-])c2)c(=O)n(-c2ccccc2)n1C	-11	-16%	?
O=C(c1ccccc1)c1ncc(C(F)(F)F)cc1Cl	27	32µM*	-6%
CN(C)S(=O)(=O)c1cccc(C(=O)Nc2cc(Cl)ccc2O)c1	22	-16%	?
CC(OC(=O)c1cccs1)C(=O)NCc1ccc2c(c1)OCO2 (centres undefined)	-9	28µM*	4%
CCOC(=O)c1sc2ncnc(N3CCN(C(=O)OCC)CC3)c2c1C	30	-7%	1%
Cc1occc1C(=O)NC(C)c1ccc2c(c1)OCO2 (centres undefined)	?	-15%	19%
COc1cccc(-c2csc(N3CCN(C(=O)Nc4ccc(F)cc4)CC3)n2)c1	20	-6%	?
Cc1cc(C)cc(NC(=O)CSc2ccc(-c3ccco3)nn2)c1	?	?	7.1µM*
CCc1ccc(NC(=O)CSc2nnc(SCC(=O)Nc3ccc(CC)cc3)n2N)cc1	-18	-3%	7%
CC(C)C(C)C	/	2%	25%
